# PubChem BioAssay AID2315 (National Center for Advancing Translational Sciences (NCATS), 2010)
# The whole screen tested about 290,000 compounds, of which about 27,000 (9.3%) were called active. Rule as the data show it: active = inhibition mostly above about 28% (no sharp cut-off); inactive = mostly below about 43%. This excerpt belongs to a sample that is enriched for actives.
# Test: A qHTS for Small Molecule Inhibitors of Shiga Toxin; also: 0% is about no effect
# Details: Vero cells, Shiga toxin protein synthesis inhibition reporter; at 38.7 µM, stronger effect = higher value
row,SMILES,inhibition
1,CSc1ccccc1NC(=O)CN(C)CC(=O)Nc1cccc(Br)c1,-0.946% (inactive)
2,COc1cccc(C2CC(c3ccccc3)=NN2S(=O)(=O)c2ccccc2)c1OC (configuration not stated),-3.39% (inactive)
3,Cc1c(Cl)cccc1NC(=O)NCCCN1CCCC1=O,29.4% (inactive)
4,COc1ccc(-c2nc3ccccc3c(=O)n2CCc2ccc(O)cc2)cc1,40.9% (inactive)
5,O=C(CN1CCSCC1)N/N=C/c1ccc(Cl)cc1,29.2% (inactive)
6,CCOC(=O)N/N=C/c1cn(Cc2ccccc2Cl)c2ccccc12,20.2% (inactive)
7,CC(C)(C)NC(=O)C(=O)NN=C1CCCCCCC1,60.6% (active)
8,COc1ccc(C(C)NC(=S)NC2CCCCC2)cc1OC (configuration not stated),-35.1% (inactive)
9,CCOC(=O)c1cn(Cc2cccc(C)c2)nn1,1.57% (inactive)
10,CCCCNC(=O)N(O)C1N(/N=C/c2ccc(N(C)C)cc2)C(=S)SC1(C)C (configuration not stated),-5.76% (inactive)
11,Cc1cccc(OCCC(=O)Nc2ccccc2C(N)=O)c1,5.43% (inactive)
12,C/C(=N/NC(=O)c1ccc(Br)o1)c1ccc(C)o1,91.6% (active)
13,COc1cc(/C=N/NC(=O)Cc2ccccc2)cc(OC)c1OC,-8.46% (inactive)
14,COc1ccc(CCNC(=O)CCNS(=O)(=O)c2cc(Br)cnc2N)cc1OC,-6.21% (inactive)
15,CCc1ccc2c(c1)C1(NN=C(c3ccccc3)S1)C(=O)N2 (configuration not stated),105% (active)
16,Cn1nc(-c2ccccc2)c2cc([N+](=O)[O-])ccc21,-6.77% (inactive)
17,C=CCn1c(CCNC(=O)c2cccs2)n[nH]c1=S,2.22% (inactive)
18,O=C(NC1CCCC1)C(=O)c1c[nH]c2ccccc12,60.6% (active)
19,COc1cccc(NC(=O)c2cc(S(=O)(=O)N3CCc4ccccc43)cn2C)c1,7.48% (inactive)
20,Cc1ccc(-n2ncc3c2CCCC3NC(=O)c2cnccn2)cc1C (configuration not stated),5.12% (inactive)
21,COc1ccc(C(=O)Nc2nc(-c3ccc(S(=O)(=O)N4CCOCC4)cc3)cs2)cc1,-8.19% (inactive)
22,COc1ccc(-n2ncc3c(SCC(=O)NNC(C)=O)ncnc32)cc1,25.6% (active)
23,C=CCn1c(SCc2ccc(C(=O)NCCO)cc2)nc2ccccc2c1=O,-5.58% (inactive)
24,Cc1cc(OCC(=O)Nc2c(C)n(C)n(-c3ccccc3)c2=O)ccc1[N+](=O)[O-],-12.8% (inactive)
25,CS(=O)(=O)Nc1cccc(C2=NN(C(=O)c3cccc(F)c3)C(c3cccs3)C2)c1 (configuration not stated),-7.67% (inactive)

row,SMILES,inhibition
1,O=C(CSc1ccc(-c2ccccn2)nn1)Nc1ccccc1,47% (active)
2,Cc1ccc(S(=O)(=O)N2CCC(Oc3ccc(-n4cnnn4)cc3)CC2)cc1,1.93% (inactive)
3,O=C(NNC(=O)c1ccco1)Nc1ccccc1,8.84% (inactive)
4,N#Cc1c(-c2ccccc2)nc(SCc2ccc([N+](=O)[O-])cc2)[nH]c1=O,-3.91% (inactive)
5,O=c1ccc(-c2ccc(S(=O)(=O)Nc3ccccc3)o2)n[nH]1,-5.64% (inactive)
6,C/C(=N\NC(=O)c1ccc(C)cc1)C1C(=O)c2ccccc2C1=O,40.4% (active)
7,O=C(c1ccc2nc(N3CCOCC3)sc2c1)N1CCN(c2ccc(Cl)cc2)CC1,-6.87% (inactive)
8,CCOC(=O)N1CCN(Cc2nc3cc(NC(=O)CC)ccc3n2CC)CC1,-2.96% (inactive)
9,O=C(CSC(=S)N1CCOCC1)c1cc(Br)cc(Br)c1O,-11.8% (inactive)
10,CCOc1ccc(C2/C(=C(/O)c3ccc4c(c3)CC(C)O4)C(=O)C(=O)N2CCCn2ccnc2)cc1 (configuration not stated),14.2% (inactive)
11,NS(=O)(=O)c1ccc(CCNC(=O)c2ccc(Cl)cc2[N+](=O)[O-])cc1,12.8% (inactive)
12,CC(=O)c1sc(NC(=O)c2ccc(C)cc2)nc1C,107% (active)
13,COc1ccc(C2CC(c3ccc([N+](=O)[O-])cc3)=NN2C(C)=O)cc1 (configuration not stated),37.4% (active)
14,Cc1cccc(C)c1Nc1nnc(SCC(=O)Nc2sccc2C#N)s1,-3.87% (inactive)
15,O=C(OCC(=O)N1CCCC1)c1ccco1,24.9% (inactive)
16,COc1ccc(CNC(=O)C2CCN(C(=O)c3ccccc3)CC2)cc1,-21.8% (inactive)
17,Cn1c(CCNS(=O)(=O)c2ccc(F)cc2)nnc1SCc1cccnc1,16.6% (inactive)
18,COc1ccc(Nc2nnc(C)c3ccccc23)cc1,106% (active)
19,COc1ccc(-c2c(NC(=O)c3ccco3)oc3ccc(Cl)cc3c2=O)cc1,-2.04% (inactive)
20,COc1cccc(NC(=O)[C@H](Cc2c[nH]c3ccccc23)NC(=O)[C@@H]2Cc3ccccc3CN2)c1,9.71% (inactive)
21,COC(=O)c1ccc(CSc2nc3cc(Cl)ccc3o2)cc1,-12.3% (inactive)
22,CN(c1cccc(NC(=O)Nc2ccc(Cl)cc2)c1)S(C)(=O)=O,66.3% (active)
23,COc1ccc(C(=O)NC(=S)Nc2ccccc2N2CCN(S(C)(=O)=O)CC2)cc1OC,-2.05% (inactive)
24,COc1ccccc1C(=O)Oc1ccc(N2C(=O)CCC2=O)cc1,-6.4% (inactive)
25,O=C(NCCCN1CCCCC1)C1CC(=O)N(CCc2ccccc2)C1 (configuration not stated),-8.56% (inactive)

row,SMILES,inhibition
1,Oc1cccc2ccc(/C=C/c3ccc(Br)s3)nc12,112% (active)
2,COc1ccc([N+](=O)[O-])cc1N(CC(=O)Nc1ccccc1C(=O)N1CCOCC1)S(C)(=O)=O,-1.77% (inactive)
3,CC(=O)Nc1ccc(S(=O)(=O)N2CCC(C(=O)NC3CC3)CC2)cc1,-3.15% (inactive)
4,O=C(NNC(=O)C1C2CCC(C2)C1C(=O)O)c1ccc(Cl)cc1 (configuration not stated),57.3% (active)
5,Cc1nnc(NC(=O)CCCOc2ccccc2)s1,-8.1% (inactive)
6,Cc1cc(S(=O)(=O)N2CCOCC2)ccc1OCC(=O)Nc1cccc(C(F)(F)F)c1,-13.1% (inactive)
7,COc1ccc(Oc2cn[nH]c2-c2ccc(OC)cc2O)cc1,-5.45% (inactive)
8,Cc1cc(CO)nn1-c1ccc([N+](=O)[O-])cc1,12.4% (inactive)
9,COc1ccc2c(c1)cc1n2CCN=C1NN,170% (active)
10,CC(C)OCCCNC(=S)N1CCC(C(=O)c2ccc3c(c2)OCCO3)CC1,-16.4% (inactive)
11,COc1ccccc1CNS(=O)(=O)c1ccc2c(c1)NC(=O)CS2,17.1% (inactive)
12,Cc1cc2c(cc1S(=O)(=O)CCC(=O)NCc1ccccc1)OCC(=O)N2,9.17% (inactive)
13,O=c1c2cc(-c3ccccc3)sc2nc2n1N=C(c1cccs1)CS2,100% (active)
14,CCS(=O)(=O)C1=NSC2=NC(=O)/C(=C\c3cc(C)n(-c4cccc(OC)c4)c3C)C(=N)N21,21.9% (inactive)
15,CCc1cc2c(=O)c(-c3ccc(F)cc3)c(C(F)(F)F)oc2cc1OCC(=O)O,5.27% (inactive)
16,CC(C)C(NC(=O)c1ccc(Cl)cc1)C(=O)O (configuration not stated),-21.4% (inactive)
17,CCCOC(=O)Nc1ccccc1C(N)=O,-12.3% (inactive)
18,COC(=O)C1C(=O)c2c([nH]c(C(=O)OCCSC)c2C)CC1C (configuration not stated),57.7% (active)
19,Cc1cccc(NC(=O)c2nc[nH]c2C(=O)NCC(=O)OCc2ccccc2)c1,-6.49% (inactive)
20,CCCn1c(CCNc2nc(-c3ccc(OC)cc3)cs2)nc2ccccc21,20.9% (inactive)
21,O=C(NCc1cn2ccsc2n1)Nc1ccc(Cl)cc1,-6.11% (inactive)
22,Cc1ccc(S(=O)(=O)NCCSC(C)(C)C)cc1,-15.2% (inactive)
23,COc1ccc(F)cc1S(=O)(=O)Nc1ccc2c(c1)OCO2,-6.49% (inactive)
24,O=C(CN(C(=O)c1nsc(Cl)c1Cl)c1cccc(F)c1)NC1CCCC1,-1.89% (inactive)
25,COc1ccc(CN2CCN(Cc3ccc(OC)c(OC)c3OC)CC2)cc1,-4.07% (inactive)

row,SMILES,inhibition
1,CCc1ccc(N(C(=O)c2csnn2)C(C(=O)NC2CCCCC2)c2ccncc2)cc1 (configuration not stated),32.9% (inactive)
2,COc1ccc(N(C(=O)c2cccnc2)S(=O)(=O)c2ccc(OC)c(OC)c2)cc1,-7.61% (inactive)
3,CC(=O)Nc1cccc(Nc2nc(-c3cccs3)nc3ccccc23)c1,27.4% (inactive)
4,CSc1nc(O)c(Cc2ccccc2)c(=O)[nH]1,13.7% (inactive)
5,CC(=O)c1c(C)[nH]c(C(=O)OCC(=O)NCCC(C)C)c1C,-4.2% (inactive)
6,CCn1c(CNc2ccc(OC)cc2)nnc1SCC(=O)c1ccc(OC)cc1,-15.6% (active)
7,COc1cccc2sc(NNC(=O)c3nc4ccccc4s3)nc12,19.2% (inactive)
8,CCOc1ccc(S(=O)(=O)N2CCN=C2Cc2ccccc2)cc1C,-2.53% (inactive)
9,CCN(c1ccccc1)S(=O)(=O)c1ccc(C(=O)Nc2nccs2)cc1,-6.9% (inactive)
10,CC1(c2ccc(Cl)cc2)NC(=O)N(CC(=O)c2ccc3c(c2)OCO3)C1=O (configuration not stated),1.96% (inactive)
11,COc1ccc(Nc2nc(=O)[nH]nc2C)cc1,16.1% (inactive)
12,Nc1ccc2nn(-c3ccc(Cl)cc3)nc2c1,99% (active)
13,Cc1ccc(C(=O)NCCNS(=O)(=O)c2ccccc2)cc1,1.8% (inactive)
14,CC1=NOC(=O)/C1=C\c1ccccc1,-4.49% (inactive)
15,Cc1ccc(NC(=O)c2cccnc2C(=O)Nc2ccc(C)cc2)cc1,20.9% (inactive)
16,Cc1ccnc(NC(=O)C2CCN(S(=O)(=O)c3c(C)c(C)cc(C)c3C)CC2)c1,8.68% (inactive)
17,Cc1ccc(C)c(-n2cc(CN3CCN(C(=O)c4ncn[nH]4)CC3)c(-c3ccccc3)n2)c1,8.93% (inactive)
18,Nc1nnnn1CC(=O)N/N=C/c1ccc(-c2cccc(Cl)c2)o1,14.1% (inactive)
19,C=CCOc1ccc(C(=O)Nc2ccccc2C(=O)N2CCCC2)cc1,13.9% (inactive)
20,Cc1cc2c(s1)c1cnn(Cc3c(F)cccc3Cl)c(=O)c1n2C,12.5% (inactive)
21,CN1CCN(/N=C/c2ccc(C#N)cc2)CC1,81.4% (inactive)
22,O=C(N/N=C/c1ccccn1)c1ccc(S(=O)(=O)N2CCCCCC2)cc1,184% (active)
